From PubChem
BH1578 lux ind = inducers of Vibrio cholerae quorum light production without autoinducers; activation, % at 18.7 µM; AID 588436; 350,000 compounds, 0.16% hits; V. cholerae BH1578 lux reporter, luminescence, 6 h; in the data active means activation mostly above about 9.7%, no sharp cut-off; inconclusive means no clear call, values can overlap the other calls; inactive means mostly below about 3.7%
BoNT-A LC inh2 = BoNT A light chain protease inhibition | 360,000 compounds, 0.17% hits | AID 588499 | multiplex microsphere protease substrate cleavage, flow cytometry | inhibition, % at 10 µM; further: plate controls were buffer without enzyme for full effect and enzyme alone for no effect
Bead autofluor = flagged as autofluorescent in microsphere protease counterscreen | compound autofluorescence counterscreen, microsphere flow cytometry; hits give high values | fluorescence intensity (concentration not given with the values) | 360,000 compounds, 3.1% hits | AID 624483; in the data active means fluorescence intensity above about 16000; inconclusive means no clear call, values can overlap the other calls
Anthrax LF prot = anthrax lethal factor protease inhibition | 360,000 compounds, 0.12% hits | multiplex microsphere protease cleavage assay, LF | AID 588501 | inhibition, % at 10 µM; further: plate controls were buffer without enzyme for full effect and enzyme alone for no effect
Target sequence (P15917 whole entry, looked up): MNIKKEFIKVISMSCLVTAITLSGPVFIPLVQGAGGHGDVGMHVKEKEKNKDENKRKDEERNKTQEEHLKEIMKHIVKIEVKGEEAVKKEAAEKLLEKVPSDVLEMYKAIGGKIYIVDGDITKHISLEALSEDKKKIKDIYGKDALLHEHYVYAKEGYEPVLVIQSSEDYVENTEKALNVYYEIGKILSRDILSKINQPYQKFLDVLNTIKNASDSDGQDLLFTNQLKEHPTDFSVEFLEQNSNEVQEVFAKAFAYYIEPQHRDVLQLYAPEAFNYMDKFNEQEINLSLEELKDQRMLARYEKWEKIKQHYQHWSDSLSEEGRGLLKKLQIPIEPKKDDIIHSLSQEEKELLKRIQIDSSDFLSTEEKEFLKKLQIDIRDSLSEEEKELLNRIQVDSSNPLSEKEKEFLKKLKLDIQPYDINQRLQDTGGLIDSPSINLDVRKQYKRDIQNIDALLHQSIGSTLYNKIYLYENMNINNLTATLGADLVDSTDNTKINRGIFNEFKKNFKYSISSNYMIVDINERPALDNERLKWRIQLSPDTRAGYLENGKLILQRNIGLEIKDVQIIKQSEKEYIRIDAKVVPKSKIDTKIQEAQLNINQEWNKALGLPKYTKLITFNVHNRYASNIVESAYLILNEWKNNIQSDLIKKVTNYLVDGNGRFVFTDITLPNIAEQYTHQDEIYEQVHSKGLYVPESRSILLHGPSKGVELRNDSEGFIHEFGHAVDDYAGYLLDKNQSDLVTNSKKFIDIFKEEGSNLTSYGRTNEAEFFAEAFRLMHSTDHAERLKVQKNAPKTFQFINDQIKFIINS
MazF activator = MazEF (E. coli) toxin RNase activation; P0AE70; FAM/BHQ RNA-DNA oligo cleavage fluorescence, 5 h; activation, % at 20 µM; 350,000 compounds, 0.32% hits; AID 504720; in the data active means activation above about 50%
BoNT F protease = blocks Botulinum neurotoxin F light chain protease | Multiplex microsphere protease cleavage assay, flow cytometry | inhibition, % at 10 µM | 360,000 compounds, 0.22% hits | AID 588497; in the data active means inhibition above about 35%, passing the limit was not always enough; inconclusive means no clear call, values can overlap the other calls; further: plate controls were buffer without enzyme for full effect and enzyme alone for no effect
Active calls of the source: *. A selection: hits, their analogues and other compounds. The true share with any hit is near 3.9%. Unless noted, no stated cut-off is given here; in the data, active means inhibition above about 30%; inconclusive means no clear call, values can overlap the other calls; inactive means below that.

What do the screens show for `COc1cccc(-c2nnc(SCCC(=O)O)n2C)c1`?
BH1578 lux ind: -0.2; BoNT-A LC inh2: 0.4; Bead autofluor: 23530*; Anthrax LF prot: 2.3; MazF activator: 2.2; BoNT F protease: -0.1

How did O=C(NCCc1ccccc1)C(c1cccs1)N(C(=O)c1csnn1)C1CC1 (centres undefined) do in these assays?
BH1578 lux ind: -3.0; BoNT-A LC inh2: inconclusive; Bead autofluor: 20245*; Anthrax LF prot: -10.4; MazF activator: -8.2; BoNT F protease: 7.2

Results for Cc1coc2c1c(C)cc1oc(=O)c(Cc3ccccc3)c(C)c12 ?
BH1578 lux ind: -0.2; BoNT-A LC inh2: -2.2; Bead autofluor: 24793*; Anthrax LF prot: -0.6; MazF activator: -1.5; BoNT F protease: -3.5

Results for Cc1cc2ccccc2n1CCNC(=O)c1ccc(S(=O)(=O)N2CCOCC2)cc1 ?
BH1578 lux ind: 0.8; BoNT-A LC inh2: 28.6; Bead autofluor: 1079; Anthrax LF prot: -100.4; MazF activator: -1.9; BoNT F protease: -127.6

Results for Cc1ccc(S(=O)(=O)N2CCN(C(=O)CN3CCOCC3)C2C(C)C)cc1 (centres undefined) ?
BH1578 lux ind: inactive; BoNT-A LC inh2: 1.6; Bead autofluor: 22471*; Anthrax LF prot: 2.5; MazF activator: 2.9; BoNT F protease: -0.5

What do the screens show for `COc1ccc(C=NCCC2(O)CC(C)N(C)CC2C)cc1` (centres undefined)?
BH1578 lux ind: -6.2; BoNT-A LC inh2: 1.7; Bead autofluor: 4478; Anthrax LF prot: 2.9; MazF activator: -39.6; BoNT F protease: 54.3*

How did COC(=O)c1cnc(SC)nc1C do in these assays?
BH1578 lux ind: inactive; BoNT-A LC inh2: inconclusive; Bead autofluor: 20134*; Anthrax LF prot: -0.5; MazF activator: -2.0; BoNT F protease: 0.0

What do the screens show for `CC(C)CCn1c(=O)c(C(=O)Nc2ccccc2S(N)(=O)=O)c(O)c2ccccc21`?
BH1578 lux ind: -0.2; BoNT-A LC inh2: -2.4; Bead autofluor: 22781*; Anthrax LF prot: -3.1; MazF activator: 1.9; BoNT F protease: -4.6

How did Nc1nc2ccccc2cc1C(=O)NCc1ccc(Cl)cc1Cl do in these assays?
BoNT-A LC inh2: -0.4; Bead autofluor: 5826; Anthrax LF prot: -1.8; BoNT F protease: -11.9

Results for Cc1ccc(/C=C2\SC(=S)N(C3CCS(=O)(=O)C3)C2=O)o1 (centres undefined) ?
BH1578 lux ind: inactive; BoNT-A LC inh2: 35.0*; Bead autofluor: 2152; Anthrax LF prot: 15.1; MazF activator: 0.2; BoNT F protease: 10.8

How did CNc1c([N+](=O)[O-])cnn1-c1ccccc1Cl do in these assays?
BH1578 lux ind: inactive; BoNT-A LC inh2: -0.1; Bead autofluor: 23635*; Anthrax LF prot: -1.0; MazF activator: 1.2; BoNT F protease: 0.0

What do the screens show for `COc1ccc(N2CS(=O)(=O)/C(=C/N(C)C)C2=O)cc1`?
BH1578 lux ind: inactive; BoNT-A LC inh2: 0.0; Bead autofluor: 20727*; Anthrax LF prot: -3.2; MazF activator: -5.3; BoNT F protease: 0.5

How did O=C(CSc1ncn[nH]1)NCCOc1ccccc1 do in these assays?
BH1578 lux ind: -2.6; BoNT-A LC inh2: -0.5; Bead autofluor: 3302; Anthrax LF prot: 1.1; MazF activator: 0.5; BoNT F protease: -0.6

What do the screens show for `O=C(CN(CCN1CCOCC1)C(=O)Cn1nnc(-c2ccc(F)cc2)n1)NC1CCCCC1`?
BH1578 lux ind: -0.5; BoNT-A LC inh2: -0.1; Bead autofluor: 9649; Anthrax LF prot: -1.7; MazF activator: -10.5; BoNT F protease: 3.9

Results for CCN(CC)C(=O)C1=C(C)N(CCCOC)C(=O)C(CC(=O)NC(c2ccccc2)c2ccccc2)C1 (centres undefined) ?
BH1578 lux ind: -0.4; BoNT-A LC inh2: -0.3; Bead autofluor: 2946; Anthrax LF prot: -1.4; MazF activator: 3.1; BoNT F protease: -5.4

Results for COc1ccc(N2CCN(C(=O)COC(=O)CNC(=O)c3ccc(C)cc3)CC2)cc1 ?
BH1578 lux ind: -4.2; BoNT-A LC inh2: inconclusive; Bead autofluor: 4329; Anthrax LF prot: inconclusive; MazF activator: 1.8; BoNT F protease: inconclusive

Results for CCC1(CC)C(=O)NC(=O)NC1=Nc1cccc(OC)c1 ?
BH1578 lux ind: 0.5; BoNT-A LC inh2: 0.4; Bead autofluor: 4728; Anthrax LF prot: 3.4; MazF activator: 3.3; BoNT F protease: 21.8

What do the screens show for `CCOC(=O)c1c(C)[nH]c(C(=O)COC(=O)CCNS(=O)(=O)c2ccc(NC(C)=O)cc2)c1C`?
BH1578 lux ind: -1.1; BoNT-A LC inh2: -0.1; Bead autofluor: 3633; Anthrax LF prot: -2.8; MazF activator: -0.7; BoNT F protease: -3.9

How did CCOc1ccc(C(=O)Nc2ccc(NC(=O)c3ccco3)c(Cl)c2)cc1Br do in these assays?
BH1578 lux ind: -1.7; BoNT-A LC inh2: inconclusive; Bead autofluor: 22914*; Anthrax LF prot: -1.5; MazF activator: 28.2; BoNT F protease: 0.4

What do the screens show for `CCC(C)n1c(SCC(=O)NC2CCCC2)nc2ccccc2c1=O` (centres undefined)?
BH1578 lux ind: -1.8; BoNT-A LC inh2: -2.1; Bead autofluor: inconclusive; Anthrax LF prot: -1.8; MazF activator: 8.9; BoNT F protease: -6.9

How did O=C(Nc1ccc(Cl)cc1)OCc1cn(-c2ccccc2)nn1 do in these assays?
BH1578 lux ind: -0.1; BoNT-A LC inh2: -1.9; Bead autofluor: 4515; Anthrax LF prot: -3.4; MazF activator: 5.7; BoNT F protease: -12.0

How did Cc1ccc(NC(=O)CNC(=O)c2ccco2)nc1 do in these assays?
BH1578 lux ind: -0.6; BoNT-A LC inh2: 0.7; Bead autofluor: 5499; Anthrax LF prot: 0.4; MazF activator: 5.2; BoNT F protease: 1.2

How did COCCNC(=O)c1ccc2c(c1)NC(=O)CS2 do in these assays?
BH1578 lux ind: -0.7; BoNT-A LC inh2: 2.3; Bead autofluor: 19046*; Anthrax LF prot: -7.5; MazF activator: 0.5; BoNT F protease: 0.4

How did O=C(NCCCn1ccnc1)Nc1ccc(Cl)cc1 do in these assays?
BH1578 lux ind: 0.9; BoNT-A LC inh2: inconclusive; Bead autofluor: 24742*; Anthrax LF prot: -2.3; MazF activator: 0.1; BoNT F protease: -5.3

What do the screens show for `O=C(CS(=O)(=O)c1ccc(Cl)cc1)NCc1ccccc1`?
BH1578 lux ind: inactive; BoNT-A LC inh2: -2.9; Bead autofluor: 5502; Anthrax LF prot: -0.4; MazF activator: 0.9; BoNT F protease: 7.2

What do the screens show for `O=C(COC(=O)COc1ccc(Br)cc1)NC1CCCC1`?
BH1578 lux ind: 8.3; BoNT-A LC inh2: 0.1; Bead autofluor: 3914; Anthrax LF prot: 6.0; MazF activator: 13.0; BoNT F protease: -1.8

Results for Cc1c(N2C(=O)C3C4C=CC(C4)C3C2=O)c(=O)n(-c2ccccc2)n1C (centres undefined) ?
BH1578 lux ind: inactive; BoNT-A LC inh2: inconclusive; Bead autofluor: 3898; Anthrax LF prot: -22.3; MazF activator: -0.5; BoNT F protease: inconclusive

Results for CCCNC(=O)Cn1c(=O)/c(=C\c2ccc(-c3ccc([N+](=O)[O-])cc3)o2)s/c1=C\C(=O)C(C)(C)C ?
BH1578 lux ind: -0.3; BoNT-A LC inh2: 13.1; Bead autofluor: 12168; Anthrax LF prot: 9.1; MazF activator: 86.4*; BoNT F protease: 15.7

How did O=C(c1ccccc1)N1CCCC(C(=O)N2CCCCC2)C1 (centres undefined) do in these assays?
BH1578 lux ind: 2.1; BoNT-A LC inh2: 0.7; Bead autofluor: 4798; Anthrax LF prot: -0.4; MazF activator: -0.7; BoNT F protease: 6.3
